Laboratory results taken from PubChem BioAssay (Tox21).
The source made the active and inactive calls. The call rests on the fitted dose curve; in most records, active means well fitted activation curve with a large enough effect in the repeat runs; inconclusive means weak or mixed curves; inactive means flat fitted curve, though single readings scatter.
On the % scale 0 is the no-effect control and ±100 the full control effect.

Assay: A CellTox Green Cytotoxicity Assay to monitor cytotoxicity in HepG2 cells - 0 hour (AID 1224882); further: nearly all actives have a fitted effect of over 35% in size
Conditions: CellTox Green fluorescence; series mostly up to 76.8 µM; cytotoxicity: at the top concentration
Source text: National Center for Advancing Translational Sciences [NCATS]
NIH Chemical Genomics Center [NCGC]
U.S. Environmental Protection Agency [EPA]
National Institutes of Environmental Health Sciences [NIEHS]
National Toxicology Program [NTP]
Cell-based models are critical for drug discovery. Determining the natural cytotoxic effects resulting from test compounds is an essential research activity. A CellTox Green Cytotoxicity Assay to monitor cytotoxicity in real time of continues cell culture during 40 hours of the compound treatment was used to screen Tox21 10K library compounds in HepG2 cells. CellTox Green Cytotoxicity Assay is a nonlytic, homogeneous, biofluorescent method to measure cytotoxicity in cell culture after experimental manipulation. The assay system uses a proprietary asymmetric cyanine dye that is excluded from viable cells but preferentially stains the dead cell's DNA. […] Viable cells produce no appreciable increases in fluorescence. Therefore, the fluorescence signal produced by the binding interaction with dead cell DNA is proportional to cytotoxicity.
The mixture of HepG2 cell suspension and reagents were dispensed at 600cells/6 ul/well in 1536-well tissue culture treated black solid bottom plates using a Multidrop dispenser. After the assay plates were incubated at a 37 C/5% CO2 incubator for 5 hours, 23 nL of compounds dissolved in DMSO, positive and negative controls was transferred to the assay plate by a pintool work station. The plates were incubated at 37 C for 40 hours. The fluorescence intensity were measured at 0h, 8h, 16h, 24h, 32h and 40h time points using ViewLux plate reader during compound treatment.
In the case of `CC[N+](CC)(CC(=O)Nc1c(C)cccc1C)Cc1ccccc1` (tested in a mixture with another compound), the “cytotoxicity” value is reported as 1.7% [at 35.3 µM] (inactive). With `CC(N)C12CC3CC(CC(C3)C1)C2` (stereo not given) the “cytotoxicity” value was 7.68% [at 35.3 µM] (inactive). For `CCN[C@@H]1C[C@H](N)[C@@H](OC2OC(CN)=CCC2N)[C@H](O)[C@H]1O[C@H]1OC[C@](C)(O)[C@H](NC)[C@H]1O` (stereo not given in full), the cytotoxicity was 3.46% [at 0.29 µM] (inactive). In the case of `CCCCOCCOC(=O)CCCCCCCCC(=O)OCCOCCCC`, the “cytotoxicity” value is reported as 1.94% (inactive). For `O=C(O)CCSCCC(=O)O`, the “cytotoxicity” value was 3.36% (inactive). For `CC[N+](CC)(CC)CCOc1cccc(OCC[N+](CC)(CC)CC)c1OCC[N+](CC)(CC)CC`, the “cytotoxicity” value was -1.68% [at 35.3 µM] (inactive). In the case of `C=C(C)C(=O)OCC1CCCO1` (stereo not given), the “cytotoxicity” value is reported as 1.45% (inactive). In the case of `CC(C)(C)OC(=O)c1cccc(N)c1`, the “cytotoxicity” value is reported as 6.42% (inactive). In the case of `C[N+](C)(CCOc1ccccc1)Cc1cccs1`, the “cytotoxicity” value is reported as -3.78% [at 35.3 µM] (inactive). For `Nc1c2c(nc3c1CCC3)CCCC2`, the “cytotoxicity” value was 5.5% [at 35.3 µM] (inactive). In the case of `C[C@H]1C[C@H]2[C@@H]3CCC4=CC(=O)C=C[C@]4(C)[C@H]3C(=O)C[C@]2(C)[C@@]1(O)C(=O)CO`, the “cytotoxicity” value is reported as -0.356% [at 35.3 µM] (inactive). For `Nc1ccn([C@@H]2O[C@H](CO)[C@@H](O)C2O)c(=O)n1` (stereo not given in full), the “cytotoxicity” value was 3.6% (inactive). With `C=COCC1CCC(COC=C)CC1` (stereo not given) the “cytotoxicity” value was -2.72% (inactive). In the case of `O=C(c1ccccc1)C1(O)CCCCC1`, the “cytotoxicity” value is reported as 1.04% (inactive). In the case of `Cc1onc(-c2c(Cl)cccc2Cl)c1C(=O)Cl`, the “cytotoxicity” value is reported as -6.52% [at 35.3 µM] (inactive). With `CCCCS(=O)(=O)N[C@@H](Cc1ccc(OCCCCC2CCNCC2)cc1)C(=O)O` the “cytotoxicity” value was -12.6% [at 35.3 µM] (inactive). In the case of `O=Cc1cccc(Br)c1`, the “cytotoxicity” value is reported as 3.94% (inactive). For `COc1cccc(OC)c1C(=O)N[C@@H]1C(=O)N2[C@@H]1SC(C)(C)[C@@H]2C(=O)O`, the “cytotoxicity” value was 1.04% [at 35.3 µM] (inactive). In the case of `CC(C)CC(C)(N)C#N` (stereo not given), the “cytotoxicity” value is reported as -1.24% (inactive). In the case of `CCOC(=O)OC(C)OC1=C(C(=O)Nc2ccccn2)N(C)S(=O)(=O)c2ccccc21` (stereo not given), the “cytotoxicity” value is reported as -10.8% [at 35.3 µM] (inactive). With `OCCc1ccccn1` the “cytotoxicity” value was -3.3% (inactive). For `[K+]`, the “cytotoxicity” value was -0.5% (inactive). For `CN1CCN(c2cc3c(nn2)Oc2ccccc2N3C)CC1`, the cytotoxicity was 0.041% [at 15.8 µM] (inactive). In the case of `CC(=O)OCC(=O)[C@@]1(O)[C@H](C)C[C@H]2[C@@H]3CCC4=CC(=O)C=C[C@]4(C)[C@@]3(F)[C@@H](O)C[C@@]21C`, the “cytotoxicity” value is reported as 2.41% [at 35.3 µM] (inactive). For `CC(C)C[C@@H](N)C(=O)O`, the cytotoxicity was -9.4% [at 15.8 µM] (inactive). With `C[C@@H]1CCC[C@H](C)N1` the “cytotoxicity” value was 1.19% [at 35.3 µM] (inactive). In the case of `CC1=CC(=O)[C@H]2C[C@@H]1C2(C)C`, the “cytotoxicity” value is reported as 4.11% (inactive). For `Cc1coc2ccccc2c1=O`, the “cytotoxicity” value was -2.33% [at 35.3 µM] (inactive). For `CC(=O)N[C@H]1[C@H]([C@H](O)[C@H](O)CO)OC(C(=O)O)=C[C@@H]1N=C(N)N`, the “cytotoxicity” value was -3.18% [at 35.3 µM] (inactive). With `NC(=O)Cc1cccc2ccccc12` the “cytotoxicity” value was -0.161% (inactive). With `C=COC(=O)C(C)(CC)CCC(C)C` (stereo not given) the “cytotoxicity” value was 0.344% (inactive). With `CC1=C(C/C=C(\C)CCC[C@H](C)CCC[C@H](C)CCCC(C)C)C(=O)c2ccccc2C1=O` the “cytotoxicity” value was 3.39% [at 35.3 µM] (inactive). In the case of `CC(=O)O[C@@]12CO[C@@H]1C[C@H](O)[C@@]1(C)C(=O)[C@H](O)C3=C(C)[C@@H](OC(=O)[C@H](O)[C@@H](NC(=O)OC(C)(C)C)c4ccccc4)C[C@@](O)([C@@H](OC(=O)c4ccccc4)[C@H]21)C3(C)C`, the “cytotoxicity” value is reported as -8.33% [at 35.3 µM] (inactive). For `CCCn1cc[n+](C)c1C`, the “cytotoxicity” value was -3.54% (inactive). With `COc1cc(C(=O)NCc2ccc(OCCN(C)C)cc2)cc(OC)c1OC` the “cytotoxicity” value was -8.5% [at 35.3 µM] (inactive). In the case of `Cc1ncc([C@@H](CCCCCCc2ccc3c(n2)NCCC3)CC(=O)O)cn1`, the “cytotoxicity” value is reported as -4.52% (inactive). With `C=CC(C)(CCC=C(C)C)OC(=O)CC` (stereo not given) the “cytotoxicity” value was 5.27% (inactive). For `c1coc(CNc2ncnc3nc[nH]c23)c1`, the “cytotoxicity” value was 0.243% (inactive). In the case of `CNC(=O)Nc1ccc(Cl)c(Cl)c1`, the “cytotoxicity” value is reported as 4.37% (inactive). For `Nc1ccn([C@@H]2O[C@H](CO)[C@@H](O)C2(F)F)c(=O)n1`, the “cytotoxicity” value was 2.56% [at 35.3 µM] (inactive).
